Source: PubChem (The Scripps Research Institute Molecular Screening Center)
FBW7 activator: human FBW7 E3 ligase activation, primary screen | Q969H0 | hit rate 0.13% among 650,000 | normalized activity (activation), % at 26.1 µM | AlphaScreen FBW7–phospho-cyclin E peptide binding, activator screen; in the data active = normalized activity above about 1.9%;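 also: purified mutant Fbw7 with reduced substrate affinity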
Target sequence (Q969H0 whole entry, looked up): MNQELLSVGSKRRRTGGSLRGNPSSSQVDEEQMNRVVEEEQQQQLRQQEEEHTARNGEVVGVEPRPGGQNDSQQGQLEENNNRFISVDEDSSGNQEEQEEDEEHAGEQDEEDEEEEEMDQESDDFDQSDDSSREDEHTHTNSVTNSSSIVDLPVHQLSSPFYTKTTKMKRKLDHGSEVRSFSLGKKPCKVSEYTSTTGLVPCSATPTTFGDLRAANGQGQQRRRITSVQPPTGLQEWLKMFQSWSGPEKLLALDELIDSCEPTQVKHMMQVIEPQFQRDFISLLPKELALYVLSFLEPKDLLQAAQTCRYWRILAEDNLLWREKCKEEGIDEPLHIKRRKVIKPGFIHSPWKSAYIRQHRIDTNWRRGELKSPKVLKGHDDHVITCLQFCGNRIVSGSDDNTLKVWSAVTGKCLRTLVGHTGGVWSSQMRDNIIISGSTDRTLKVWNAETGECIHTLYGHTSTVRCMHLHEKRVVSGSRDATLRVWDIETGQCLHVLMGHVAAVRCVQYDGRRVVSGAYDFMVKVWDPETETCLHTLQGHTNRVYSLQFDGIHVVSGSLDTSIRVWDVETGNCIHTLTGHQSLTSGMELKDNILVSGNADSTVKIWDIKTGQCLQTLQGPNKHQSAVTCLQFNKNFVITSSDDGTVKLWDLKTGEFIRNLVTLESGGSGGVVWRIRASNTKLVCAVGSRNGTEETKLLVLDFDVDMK
TEAD-YAP block: TEAD-YAP interaction inhibition; inhibition, % at 9.12 µM; hit rate 1.4% among 640,000; HEK-TIYL cells, TEAD-Gal4/YAP UAS-luciferase luminescence; AID 1259422; in the data active = inhibition above about 32%;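 also: 0% = median of test compound wells and 100% = reference inhibitor wells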
MITF inh: inhibitors of human MITF; O75030; AlphaScreen MITF homodimerization, bead proximity signal; inhibition, % at 2.6 µM; hit rate 0.91% among 650,000; AID 1259374; in the data active = inhibition above about 50%;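 also: 0% = vehicle wells with protein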
GPR151 ag: activators of human GPR151 | AID 1508602 | PathHunter beta-arrestin GPR151 cells, luminescence | activation, % at 11.2 µM | Q8TDV0 | hit rate 1% among 650,000; in the data active = activation above about 4.9%;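 also: 0% = median of compound wells and 100% = cells with positive control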
MITF inh conf: human MITF inhibition, confirmation | shares compounds with MITF inh | AlphaScreen MITF homodimerization, biotin/His-MITF beads | inhibition, % at 2.6 µM | hit rate 16% among 4,700 | AID 1259372;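 active = inhibition above a cutoff derived from the DMSO control wells, cut at about 28% in these data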;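 also: 0% = MITF dimer wells with DMSO only; inhibitors lower the bead chemiluminescence by keeping MITF from dimerizing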
AlphaScreen DR: optically interferes with AlphaScreen signal in dose response. IC50, µM. hit rate 6% among 480. AlphaScreen optical interference counterscreen, cell-free. shares compounds with MITF inh; call rule not given here
AS interf ctr: optically interferes with AlphaScreen signal. shares compounds with MITF inh. AID 1259376. LysRS AlphaScreen counterscreen, signal interference, triplicate. hit rate 7.6% among 4,700. inhibition, % at 2.6 µM;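 active = inhibition above a cutoff derived from the DMSO control wells, cut at about 30% in these data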
An asterisk follows results filed as active. An excerpt weighted towards active compounds, which were near 3.4% of everything screened.

`COc1ccc(CCNC(=O)C2CCN(Cc3nc4ccccc4[nH]3)CC2)cc1` gave FBW7 activator -1, TEAD-YAP block 0, MITF inh 80*, GPR151 ag 0, MITF inh conf 6 and AS interf ctr 14.
`C[C@H]1Cc2c(-c3ccccc3)nc3c(c2CO1)CN(C(=O)Cc1cccs1)CC3` gave FBW7 activator 0, MITF inh -9 and GPR151 ag -1.
For CCc1ccc(CN2CCN(Cc3ccc4ccccc4c3)CC2)cc1 the results were FBW7 activator 0, TEAD-YAP block -2, MITF inh 64*, GPR151 ag -1, MITF inh conf 0 and AS interf ctr 1.
O=[N+]([O-])c1ccc(CN2CCN(Cc3cccnc3)CC2)cc1 was read as FBW7 activator 0, TEAD-YAP block -4, MITF inh 64*, GPR151 ag -1, MITF inh conf -21 and AS interf ctr 2.
`Clc1cc(Br)ccc1OCCn1ccnc1` gave FBW7 activator 0, TEAD-YAP block -14, MITF inh 54*, GPR151 ag -1, MITF inh conf 0 and AS interf ctr 5.
Screening COc1cc(CN2CCN(c3ccccc3)CC2)cc([N+](=O)[O-])c1O returned FBW7 activator 0, TEAD-YAP block 7, MITF inh 52*, GPR151 ag -1, MITF inh conf 0 and AS interf ctr 1.
COc1ccc(Cc2noc(-c3ccc([N+](=O)[O-])cc3)n2)cc1 was read as FBW7 activator 0, TEAD-YAP block 11, MITF inh 11 and GPR151 ag 0.
Nc1cc2c(S(=O)(=O)O)cc(S(=O)(=O)O)cc2cc1S(=O)(=O)O was read as FBW7 activator 0, TEAD-YAP block 1, MITF inh 52*, GPR151 ag 0, MITF inh conf 35*, AlphaScreen DR >6.5 and AS interf ctr 28.
`COc1cc(/C=N/N=C2\NC(=O)C(CC(=O)O)S2)ccc1OCc1ccc(C)cc1` (stereo unspecified) gave FBW7 activator 0, TEAD-YAP block -40, MITF inh 66*, GPR151 ag -1, MITF inh conf 45*, AlphaScreen DR >6.5 and AS interf ctr 4.
Screening CN1CCN(CCOCCOc2ccc(Cl)c(Cl)c2)CC1 returned FBW7 activator 0, TEAD-YAP block 10, MITF inh 57*, GPR151 ag -1, MITF inh conf -1 and AS interf ctr 0.
`CCn1c(SCC(=O)c2ccc([N+](=O)[O-])cc2)nc2c1c(=O)[nH]c(=O)n2C` gave FBW7 activator 0, TEAD-YAP block 5, MITF inh 15 and GPR151 ag -2.
Screening Cc1cc(C(C)(C)C)ccc1OC(=O)c1nc2nccc(C)n2n1 returned FBW7 activator 0, TEAD-YAP block 13, MITF inh 1 and GPR151 ag 1.
COc1ccc(S(=O)(=O)Nc2ccc(OC)c(Cl)c2)cc1 was read as FBW7 activator 0, TEAD-YAP block 21, MITF inh 1 and GPR151 ag 1.
CCCCC[C@H](O)/C=C/[C@@H]1[C@@H](C/C=C\CCCC(=O)NCCCCCNC(=O)CCCCC2SC[C@@H]3NC(=O)N[C@H]23)[C@@H](O)C[C@H]1O (stereo partly specified) was read as MITF inh 124*, GPR151 ag -1, MITF inh conf 123* and AS interf ctr 101*.
`COc1cccc2cc(C(=O)NCCCN3CCOCC3)oc12` gave FBW7 activator 0, TEAD-YAP block -1, MITF inh -18 and GPR151 ag -1.
`COc1cc(CN2CCN(CC3CC4C=CC3C4)CC2)cc(OC)c1OC` (stereo unspecified) gave FBW7 activator 0, TEAD-YAP block 11, MITF inh 56*, GPR151 ag 0, MITF inh conf -3 and AS interf ctr 0.
`N#Cc1ccccc1NC(=O)CN1CCN(Cc2ccccc2)CC1` gave FBW7 activator 0, TEAD-YAP block -6, MITF inh 60*, GPR151 ag -1, MITF inh conf 4 and AS interf ctr 0.
Screening CC(NC(=O)NC(=O)c1ccccc1)c1ccccc1 (stereo unspecified) returned FBW7 activator 0, TEAD-YAP block 7, MITF inh -2 and GPR151 ag -1.
For O=C(NCc1ccccc1)C(c1cccs1)N(Cc1cccs1)C(=O)c1cnccn1 (stereo unspecified) the results were FBW7 activator 0, TEAD-YAP block 6, MITF inh 18 and GPR151 ag -1.
Screening Cc1ccc2[nH]c(-c3ccccc3)c(CN3CCC(C)CC3)c(=O)c2c1 returned FBW7 activator 0, TEAD-YAP block -1, MITF inh 3 and GPR151 ag 1.
Screening Cc1cc(Cl)ccc1OC(C)C(=O)NCC1CCCO1 (stereo unspecified) returned FBW7 activator 0, TEAD-YAP block 12, MITF inh 8 and GPR151 ag -1.
COc1ccccc1/C=N/NC(=O)c1ccccc1N was read as FBW7 activator 0, TEAD-YAP block -48, MITF inh -3 and GPR151 ag 4.
`CCCn1c(CCC(=O)NCc2ccco2)nc2cccnc21` gave FBW7 activator 0, TEAD-YAP block 1, MITF inh 7 and GPR151 ag 0.
For COc1ccc(OC)c(/C=N\NC(=O)CNc2ccccc2C)c1 the results were FBW7 activator 0, TEAD-YAP block 14, MITF inh 63*, GPR151 ag -1, MITF inh conf -1 and AS interf ctr 0.
Screening CN1C(=O)C(C)(C)COc2cc(NC(=O)Nc3ccc4c(c3)OCO4)ccc21 returned FBW7 activator 0, TEAD-YAP block -55, MITF inh 8 and GPR151 ag -1.
For COc1ccc(-c2cc(O)c3c(C)oc(C)c3c(=O)c2)cc1 the results were FBW7 activator 0, TEAD-YAP block 4, MITF inh 1 and GPR151 ag 0.
`Cc1ncn(-c2ccc(Nc3ncc(Cl)c(-c4cn[nH]c4)n3)cc2)n1` gave FBW7 activator 0, TEAD-YAP block 7, MITF inh -4 and GPR151 ag 0.
Screening O=C(Nc1ccc2c(c1)OCCO2)c1ccc(F)cc1 returned FBW7 activator 0, TEAD-YAP block 43*, MITF inh -15 and GPR151 ag -6.
`O=C(C[n+]1cccc(C(=O)Nc2ccccc2)c1)Nc1ccccc1` gave FBW7 activator 0, TEAD-YAP block 6, MITF inh 2 and GPR151 ag 1.
`CC1CCN(C2CCN(Cc3ccc([N+](=O)[O-])cc3)CC2)CC1` gave FBW7 activator 0, TEAD-YAP block 14, MITF inh 60*, GPR151 ag -1, MITF inh conf -5 and AS interf ctr -2.
CCOc1cccc(OCCCNCCCOC)c1 was read as FBW7 activator 0, TEAD-YAP block 1, MITF inh 89*, GPR151 ag 1, MITF inh conf -6 and AS interf ctr 14.
`O=C1CN(C(=O)CCc2nnc(C3(c4ccc(Cl)cc4)CCC3)o2)CCN1` gave FBW7 activator 0, TEAD-YAP block -5, MITF inh -4 and GPR151 ag 2.
